Results on 14 molecules are retold here after PubChem BioAssay (NCI).

Molecules are shown by their SMILES. The panel holds about 83,000 compounds, 20% with a hit somewhere; the sample as a whole holds those more often.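 48-hour exposure, single concentration, 96-well plates; percent growth endpoint where 0 means no net growth. Active: below 10.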 Values without a mark were called inactive. Activity calls are given as the source filed them.

Among the test systems are SR leukemia; RPMI-8226 leukemia; OVCAR-8 ovarian; OVCAR-5 ovarian; SK-OV-3 ovarian; IGROV1 ovarian; OVCAR-3 ovarian; HS 578T breast; NCI/ADR-RES ovarian; T-47D breast; BT-549 breast; MDA-MB-435 melanoma; SW-620 colon; MCF7 breast; HCT-116 colon; HCC-2998 colon; KM12 colon; OVCAR-4 ovarian.
Common to all, as to assay: NCI-60 one-dose screen, 48 h (100 = growth as untreated, 0 = no growth, -100 = all killed)
Conditions in all cases: 10 µM unless noted

For the molecule `Nc1nc2c(c3ncncc13)C(c1cccc(C(F)(F)F)c1)Cc1ncncc1-2` (stereo not drawn), the growth in the assay on SR leukemia is 32.9%; in the assay with RPMI-8226 leukemia it was 26.8%; with OVCAR-8 ovarian, 57.6%; in the assay with OVCAR-5 ovarian, 77.4%; in the assay with SK-OV-3 ovarian, 32.9%; with IGROV1 ovarian, 54.4%. Further, the growth with OVCAR-3 ovarian is 2.43% (active); with HS 578T breast, 18.2%; in the assay with NCI/ADR-RES ovarian, 15.3%; in the assay on T-47D breast it was 37.9%; in the assay on BT-549 breast, 30.1%; in the assay with MDA-MB-435 melanoma, -24.7% (active). Further, the growth in the assay on SW-620 colon is 28.9%; with MCF7 breast, 19.2%; in the assay on HCT-116 colon, 18.5%; in the assay with HCC-2998 colon, 64.3%; in the assay with KM12 colon, 28.9%.
Consider `O=C(Nn1cnc2ccccc21)N1CCCC1`, for which the growth is 76.5% with SR leukemia; 150% in the assay with RPMI-8226 leukemia; 106% in the assay on OVCAR-8 ovarian; 95.7% with OVCAR-5 ovarian; 104% in the assay on SK-OV-3 ovarian; 39.4% in the assay with IGROV1 ovarian. Besides, the growth is 104% in the assay on OVCAR-3 ovarian; 104% with HS 578T breast; 119% in the assay with NCI/ADR-RES ovarian; 106% in the assay on T-47D breast; 96.5% in the assay on BT-549 breast; 104% with MDA-MB-435 melanoma. Also, the growth is 109% in the assay on SW-620 colon; 108% in the assay with MCF7 breast; 85.1% in the assay on HCT-116 colon; 83.7% in the assay with HCC-2998 colon; 116% in the assay with KM12 colon.
As for `O=C(Nc1ccc(-n2cc(-c3ccncc3)c(-c3ccc(Cl)c(O)c3)n2)cc1)c1ccc(Cl)c(C(F)(F)F)c1`, the growth is -13.4% (active) with SR leukemia; -42.7% (active) in the assay with RPMI-8226 leukemia; -1.91% (active) in the assay on OVCAR-8 ovarian; 52.6% in the assay with OVCAR-5 ovarian; 40.6% in the assay on OVCAR-4 ovarian; 14.4% with SK-OV-3 ovarian. For the same molecule, the growth in the assay on OVCAR-3 ovarian was -24.9% (active); in the assay on HS 578T breast, -53.7% (active); in the assay with NCI/ADR-RES ovarian, 29.4%; with MDA-MB-435 melanoma it was 3.99% (active); in the assay with MCF7 breast, 6.22% (active); in the assay with HCT-116 colon, -100% (active). Also, the growth with HCC-2998 colon was 5.55% (active); in the assay with KM12 colon it was 3.31% (active).
With `Cc1ccc(S(=O)(=O)NC(CCC(=O)Nc2ccccc2)C(=O)Nc2ccccc2)cc1` (stereo not drawn), the growth in the assay on SR leukemia was 4.65% (active); in the assay with RPMI-8226 leukemia it was -17.1% (active); in the assay on OVCAR-8 ovarian, -10.9% (active); with OVCAR-5 ovarian, -8.85% (active); in the assay with OVCAR-4 ovarian it was -4.83% (active); in the assay with IGROV1 ovarian, -25.1% (active). Besides, the growth with OVCAR-3 ovarian is -42% (active); in the assay with HS 578T breast, 2.98% (active); in the assay on NCI/ADR-RES ovarian it was -24.7% (active); with BT-549 breast, -14.9% (active); in the assay on MDA-MB-435 melanoma, -1.32% (active); with SW-620 colon, 11.1%. For the same molecule, the growth is -8.66% (active) with MCF7 breast, -49.5% (active) in the assay on HCT-116 colon, 0.86% (active) with HCC-2998 colon and 0.4% (active) with KM12 colon.
`COC(=O)/C=C/c1cc(O)c2oc(-c3ccc(O)c(O)c3)c(C(=O)OC)c2c1`: the growth in the assay on SR leukemia is 22%; in the assay on RPMI-8226 leukemia it was -16.8% (active); in the assay with OVCAR-8 ovarian it was 18.5%; in the assay with OVCAR-5 ovarian, 43.6%; in the assay with OVCAR-4 ovarian, 42.8%; in the assay with OVCAR-3 ovarian, 11.7%. Besides, the growth with HS 578T breast was 18.3%; with NCI/ADR-RES ovarian it was -3.33% (active); with BT-549 breast it was 46.6%; in the assay on MDA-MB-435 melanoma it was -37.1% (active); in the assay on SW-620 colon, 14.8%; with MCF7 breast, 9.36% (active). Further, the growth in the assay on HCT-116 colon is 24.5%; in the assay on HCC-2998 colon, 47.2%; in the assay with KM12 colon it was 13.8%.
As for `COC(=O)c1ccc2[nH]c(O)c(C(=Nc3ccc(N(C)C(=O)CN4CCN(C)CC4)cc3)c3cccc(OC)c3)c2c1`, the growth with SR leukemia was -3.85% (active); with RPMI-8226 leukemia it was 4.7% (active); in the assay on OVCAR-8 ovarian, 23.7%; in the assay on OVCAR-5 ovarian it was 33.8%; in the assay on SK-OV-3 ovarian, -0.652% (active); in the assay with IGROV1 ovarian, 1.75% (active). The growth in the assay on OVCAR-3 ovarian was 10.5%; in the assay on HS 578T breast it was 6.7% (active); in the assay on NCI/ADR-RES ovarian, 99.5%; with BT-549 breast, 11.2%; in the assay with MDA-MB-435 melanoma it was 31.8%; in the assay on SW-620 colon, 2.03% (active). The growth was 6.86% (active) in the assay with MCF7 breast, -5.68% (active) in the assay with HCT-116 colon, 20.3% with HCC-2998 colon and 4.88% (active) with KM12 colon.
With `CC1=C[C@@H]2c3c(c(O)c(O)c4oc5cc(O)cc(O)c5c(=O)c34)[C@@H](c3cc(O)c(O)c4oc5cc(O)cc(O)c5c(=O)c34)[C@@H]2C(C)(C)C1`, the growth with SR leukemia was 4.52% (active); in the assay on RPMI-8226 leukemia, -4.75% (active); in the assay on OVCAR-8 ovarian, 7.34% (active); with OVCAR-5 ovarian, 19.6%; with OVCAR-4 ovarian it was 22.3%; in the assay with IGROV1 ovarian, 12.9%. In addition, the growth in the assay on OVCAR-3 ovarian was -10.4% (active); in the assay with HS 578T breast it was 8.08% (active); in the assay on NCI/ADR-RES ovarian it was 68.8%; in the assay on BT-549 breast, 12.1%; in the assay with MDA-MB-435 melanoma, -42.1% (active); with SW-620 colon, -50.9% (active). Also, the growth in the assay with MCF7 breast is -44.8% (active); in the assay on HCT-116 colon, -78.8% (active); in the assay with HCC-2998 colon it was -34.5% (active); in the assay on KM12 colon, -55.2% (active).
In the case of `CNCCCNCCCCNCCCN1C(=O)c2ccc3c4c(ccc(c24)C1=O)C(=O)N(CCCNCc1ccccc1OC)C3=O`, the growth with SR leukemia is 12%; with RPMI-8226 leukemia, 15%; in the assay with OVCAR-8 ovarian, 41.9%; in the assay with OVCAR-5 ovarian it was 55.9%; in the assay with SK-OV-3 ovarian, 54.4%; with IGROV1 ovarian it was 12.7%. The growth in the assay on OVCAR-3 ovarian is 6.09% (active); in the assay with HS 578T breast, 12.5%; in the assay with NCI/ADR-RES ovarian, 43.4%; in the assay on T-47D breast, 8.96% (active); with BT-549 breast, 57.8%; in the assay with MDA-MB-435 melanoma, 1.07% (active). The growth with SW-620 colon was 19.8%; with MCF7 breast it was 7.86% (active); in the assay on HCT-116 colon it was 11.1%; with HCC-2998 colon it was 31.5%; in the assay with KM12 colon, 12%.
On to `CCCC(=O)NNc1[nH]c(-c2cc(OC)c(OC)c(OC)c2)cc1C(=O)OCC`, for which the growth was 68.2% in the assay with SR leukemia; 101% in the assay with RPMI-8226 leukemia; 108% in the assay on OVCAR-8 ovarian; 92.8% in the assay on OVCAR-5 ovarian; 110% in the assay on SK-OV-3 ovarian; 22.6% in the assay on IGROV1 ovarian. The growth is 92.6% in the assay with OVCAR-3 ovarian; 105% in the assay on HS 578T breast; 114% with NCI/ADR-RES ovarian; 82.1% in the assay on T-47D breast; 100% in the assay with BT-549 breast; 101% with MDA-MB-435 melanoma. The growth in the assay with SW-620 colon was 109%; in the assay on MCF7 breast it was 117%; with HCT-116 colon, 93%; in the assay with KM12 colon it was 125%.
Regarding `Cc1nnc(/N=C2\NC(=O)/C(=C/C=C/c3ccccc3)S2)s1`, the growth with SR leukemia was 34.8%; in the assay with RPMI-8226 leukemia it was 44.8%; with OVCAR-8 ovarian, 49.5%; in the assay on OVCAR-5 ovarian, 88.3%; with OVCAR-4 ovarian it was 48.5%; in the assay on SK-OV-3 ovarian it was 58.3%. Besides, the growth with OVCAR-3 ovarian is 38.5%; with NCI/ADR-RES ovarian, 44.8%; with T-47D breast, 53.8%; with BT-549 breast, 52.2%; in the assay on MDA-MB-435 melanoma, 16.3%; in the assay on SW-620 colon it was 74.1%. Besides, the growth is 39.9% with MCF7 breast, 36.9% in the assay on HCT-116 colon, 67% with HCC-2998 colon and 42.7% in the assay on KM12 colon.
As to `CCS(=O)(=O)OCCO[C@H]1Cc2cc3ccc(=O)oc3cc2OC1(C)C`, the growth with SR leukemia was 111%; in the assay with RPMI-8226 leukemia, 113%; in the assay on OVCAR-8 ovarian it was 101%; in the assay on OVCAR-5 ovarian, 107%; with OVCAR-4 ovarian it was 106%; in the assay on IGROV1 ovarian, 109%. Moreover, the growth in the assay with HS 578T breast is 98%; with NCI/ADR-RES ovarian, 107%; with MDA-MB-435 melanoma it was 107%; with SW-620 colon, 97%; in the assay on MCF7 breast, 95.1%; in the assay on HCT-116 colon it was 106%. Also, the growth with KM12 colon was 104%.
Turning to `COc1cc(-c2nc3c(c(C)nc4c3nnn4-c3ccccc3)c(=O)o2)cc(OC)c1OC`, the growth in the assay with SR leukemia was 108%; with RPMI-8226 leukemia, 105%; with OVCAR-8 ovarian, 107%; in the assay with OVCAR-5 ovarian it was 103%; with OVCAR-4 ovarian, 114%; in the assay with SK-OV-3 ovarian, 115%. Besides, the growth is 116% in the assay on OVCAR-3 ovarian; 103% in the assay on HS 578T breast; 115% with NCI/ADR-RES ovarian; 105% in the assay with BT-549 breast; 106% in the assay with MDA-MB-435 melanoma; 107% in the assay on SW-620 colon. The growth with MCF7 breast is 97.5%; in the assay with HCT-116 colon it was 99.3%; in the assay on HCC-2998 colon, 130%; in the assay on KM12 colon, 110%.
On to `COc1cc(/C(=C2/O[C@@H]([C@H]3COC(C)(C)O3)[C@H]3OC(C)(C)O[C@@H]23)c2ccc3c(c2)OCO3)cc(OC)c1OC`, for which the growth is 80.9% in the assay with SR leukemia; 73.7% with RPMI-8226 leukemia; 4.49% (active) with OVCAR-8 ovarian; 59.2% in the assay with OVCAR-5 ovarian; 58.1% in the assay with OVCAR-4 ovarian; 63.1% in the assay with SK-OV-3 ovarian. The growth in the assay with OVCAR-3 ovarian was 74.8%; with NCI/ADR-RES ovarian, 44.4%; with T-47D breast, 55.9%; with MDA-MB-435 melanoma, 73.3%; in the assay with MCF7 breast it was 44.5%; in the assay with HCT-116 colon, 9.6% (active). Also, in the assay on KM12 colon, the growth is 63.6%.
Regarding `CCC1(CC)C(OC)NC(Br)=C(C#N)C1(C#N)C(N)=O` (stereo not drawn), the growth was 57.5% with SR leukemia; 132% in the assay with RPMI-8226 leukemia; 106% in the assay with OVCAR-8 ovarian; 249% in the assay on OVCAR-5 ovarian; 114% in the assay on SK-OV-3 ovarian; -8.89% (active) in the assay with IGROV1 ovarian. Besides, the growth in the assay on OVCAR-3 ovarian was 119%; in the assay on HS 578T breast it was 96.5%; in the assay with NCI/ADR-RES ovarian it was 124%; in the assay on T-47D breast, 113%; in the assay on BT-549 breast it was 104%; in the assay on MDA-MB-435 melanoma, 107%. For the same molecule, the growth was 101% with SW-620 colon, 110% in the assay on HCT-116 colon, 121% in the assay with HCC-2998 colon and 103% with KM12 colon.
